From PubChem
Most compounds without a hit are left out; they make up all but 5.7% or so of the library.
DAX1 inh-1: DAX1 (NR0B1) inhibitors, primary screen, cell-based, HEK293, Gal4-DAX1, luciferase luminescence. HEK293 Gal4-DAX1 luciferase reporter. inhibition, % at 6.75 µM. 340,000 compounds, 0.99% hits. AID 504766, 2011;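 active = inhibition above the mean over all tested compounds plus 3 SD, cut at about 4.2% in these data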;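 note: 0% = DAX1-transfected cells with DMSO and 100% = empty-vector control cells with DMSO; inhibition shows as a rise in luminescence from relieved DAX1 repression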
ssDAF12 agonist: S. stercoralis DAF-12 nuclear receptor activators, primary screen, cell-based, luminescence, HEK293, GRIP1 co-expression, lit1-tk-luc. Nuclear hormone receptor DAF-12 (Strongyloides stercoralis). activation, % at 6.8 µM. HEK293 ssDAF-12/GRIP1 lit1-tk-luc reporter; % of 3 µM dafachronic acid response. 370,000 compounds, 1% hits;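 active = activation above the mean over all tested compounds plus 3 SD, cut at about 0.9% in these data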;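 note: 0% = DMSO-only wells and 100% = 3 µM delta7-dafachronic acid wells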
hcDAF12 agonist: H. contortus DAF-12 nuclear receptor activators, primary screen, cell-based, luminescence, HEK293, lit1-tk-luc reporter | HEK293 hcDAF-12 lit1-tk-luc reporter; 0% DMSO, 100% Δ7-dafachronic acid | activation, % at 6.8 µM | 370,000 compounds, 1.4% hits | AID 652067, 2013;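 active = activation above the mean of all tested compounds plus 3 SD, cut at about 5.5% in these data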;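 note: 100% = response to 3 µM Δ7-dafachronic acid high control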
hgDAF-12 ag: H. glycines DAF-12 receptor agonists, primary screen, cell-based, luminescence, HEK293, GAL4 fusion, UAS-luciferase. 370,000 compounds, 1.8% hits. activation, % at 6.8 µM. HEK293 GAL4-hgDAF12 UAS-luciferase reporter, agonist luminescence; normalized to butyrate control;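 active = activation above a cutoff set at the mean of all screened compounds plus 3 SD, cut at about 10% in these data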;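 note: 0% = DMSO wells and 100% = sodium butyrate wells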
AHR act: AHR activators, primary screen, cell-based, luminescence, luciferase reporter, human; AHR-responsive luciferase reporter cells; activation, % at 5 µM; 320,000 compounds, 2.5% hits; AID 2796, 2010; in the data active = activation above about 47%;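 note: 0% = vehicle wells and 100% = reference agonist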
Target sequence (P35869 whole entry, looked up): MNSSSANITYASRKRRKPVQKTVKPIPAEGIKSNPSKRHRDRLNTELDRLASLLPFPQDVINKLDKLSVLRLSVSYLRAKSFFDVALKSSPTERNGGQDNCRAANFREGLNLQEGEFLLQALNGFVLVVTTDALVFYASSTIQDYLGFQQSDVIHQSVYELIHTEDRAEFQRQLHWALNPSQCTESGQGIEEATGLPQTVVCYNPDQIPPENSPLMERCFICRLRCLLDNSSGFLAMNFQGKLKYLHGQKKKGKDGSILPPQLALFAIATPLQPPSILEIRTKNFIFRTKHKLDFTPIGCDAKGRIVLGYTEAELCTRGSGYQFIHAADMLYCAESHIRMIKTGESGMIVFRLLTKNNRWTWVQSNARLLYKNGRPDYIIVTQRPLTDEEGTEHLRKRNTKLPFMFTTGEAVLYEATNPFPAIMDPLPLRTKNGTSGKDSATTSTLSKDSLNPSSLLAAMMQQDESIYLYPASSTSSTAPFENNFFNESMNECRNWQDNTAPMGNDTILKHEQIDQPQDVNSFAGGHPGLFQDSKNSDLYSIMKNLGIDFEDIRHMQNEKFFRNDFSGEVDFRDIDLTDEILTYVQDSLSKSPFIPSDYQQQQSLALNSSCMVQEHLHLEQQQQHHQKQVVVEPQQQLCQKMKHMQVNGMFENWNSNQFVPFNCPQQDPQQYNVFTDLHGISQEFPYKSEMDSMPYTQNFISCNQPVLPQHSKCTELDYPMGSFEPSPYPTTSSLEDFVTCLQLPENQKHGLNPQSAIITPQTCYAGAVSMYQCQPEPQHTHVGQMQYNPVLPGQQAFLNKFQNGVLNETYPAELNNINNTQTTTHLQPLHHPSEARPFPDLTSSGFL
DAX1 inh-2: DAX1 (NR0B1) inhibitors on StAR promoter, primary screen, cell-based, luminescence, SF-1 (NR5A1), full-length DAX-1; HEK293T StAR-luciferase reporter, SF-1/DAX-1 repression relief; inhibition, % at 6.8 µM; 370,000 compounds, 1.1% hits;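 active = inhibition above the mean over all tested compounds plus 3 SD, cut at about 3.6% in these data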;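 note: 0% = DAX-1 cells with DMSO and 100% = cells lacking DAX-1 with DMSO; higher inhibition means more luminescence from relief of DAX-1 repression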
Starred values were filed as active, the others as inactive; . = no result given; ! = repeats disagree.

SMILES | DAX1 inh-1 | ssDAF12 agonist | hcDAF12 agonist | hgDAF-12 ag | AHR act | DAX1 inh-2
Cc1ccc(-c2noc(CCC(=O)NC3CC3)n2)cc1 | -1 | -1 | -1 | 2 | 10 | 0
Cc1nc(C(=O)NCC(=O)c2ccc(Cl)cc2)c(C(F)(F)F)o1 | 0 | 1.6* | -1 | -1 | -3 | 0
COc1ccc(-c2cc(C(=O)N3CCN(c4ccccc4)CC3)c3ccccc3n2)cc1OC | -2 | -1 | -3 | -1 | 77* | -1
Cn1nccc1C(=O)Nc1sc2c(c1C#N)CCCC2 | 0 | -1 | 1 | 7 | 30 | 4.3*
Cc1ccc(CCC(=O)Nc2ccccc2C(=O)O)o1 | 1 | -1 | 1 | 6 | 7 | 1
CC(C)CN(/C=N/c1sc2c(c1C#N)CCCCC2)CC(C)C | -1 | -1 | -2 | 1 | 10 | 0
O=C(NCCCn1ccnc1)Nc1cccc(Cl)c1 | 0 | -1 | -2 | 1 | 60* | 0
Nc1ccc(-c2nc3c(Cl)c(N)ccc3[nH]2)cc1 | 0 | -1 | -1 | -1 | 60* | 1
CCN(Cc1ccccc1)C(=O)c1cc(-c2ccc(OC)c(OC)c2)nc2ccccc12 | -2 | -1 | -3 | -5 | 69* | -2
CCC1(CC)N=C(c2ccccc2)C(=S)N1 | 0 | -2 | -2 | 1 | -2 | 0
CC1(C)Cc2c(sc3nc(-c4cccs4)n(N)c(=O)c23)CO1 | -1 | -2 | 0 | 3 | 73* | -2
O=C(O)/C=C\C(=O)Nc1ccccc1C#Cc1ccccc1 | 2 | -1 | 1 | 10* | 22 | 1
COc1cc(NC(=O)c2onc(C)c2Cl)c(OC)cc1Cl | 0 | 0 | 5 | 1 | 60* | 1
O=[N+]([O-])c1cc(S(=O)(=O)Nc2ccccc2)ccc1NCc1ccccc1 | 0 | -2 | 0 | 0 | 1 | 0
CCn1cc(Br)c(C(=O)Nc2ccc(F)c(Cl)c2)n1 | 2 | 1.7* | 3 | 10 | 51* | 0
CCOC(=O)c1c(C)n(C)c2ccc(OC)c(NC(=O)CCN3CCSCC3)c12 | -1 | -2 | -1 | 0 | 65* | 0
CCOc1ccc2ccccc2c1/C=N/NC(=O)c1cc(C)[nH]n1 | 0 | -1 | -1 | 1 | 12 | 0
O=C(c1ccccc1Cl)c1c(O)c2ccccc2oc1=O | 5.6* | -1 | -1 | 1 | 55* | 0
CC1=C(/C=C/C(C)=C/C=C/C(C)=C/C(=O)Nc2ccc(O)cc2)C(C)(C)CCC1 | 1 | -1 | 0 | 7 | -1 | 1
CC(c1ccco1)N(C(=O)c1cccc(Br)c1)c1ccccn1 (configuration not stated) | 0 | -1 | -2 | -1 | -4 | 0
COc1ccc(-c2nc3c(s2)CN(S(C)(=O)=O)CC3)cc1OC | 2 | -1 | 1 | 1 | . | 0
CCN(C(=O)CSc1nnc(C)n1-c1ccccc1)C1CCS(=O)(=O)C1 (configuration not stated) | -1 | -1 | 0 | 0 | 3 | 0
Cc1cc(NC(=O)CSc2nc3c([nH]c4ccccc43)c(=O)n2-c2cccc(C(F)(F)F)c2)no1 | -1 | . | . | . | . | .
COc1cnn(-c2cccc(C)c2)c(=O)c1Cl | 1 | 0 | 0 | -3 | 1 | 0
Cc1cc(=O)c2ccc3ccccc3c2[nH]1 | 2 | -1 | -1 | 2 | 17 | 0
SMILES | DAX1 inh-1 | ssDAF12 agonist | hcDAF12 agonist | hgDAF-12 ag | AHR act | DAX1 inh-2
C/C(=N\Nc1ccc([N+](=O)[O-])cc1)c1ccc(-n2nncc2C)cc1 | -3 | -2 | -3 | 1 | 50* | -1
CC(=O)Nc1ccc(-c2csc(Nc3ncccn3)n2)cc1 | 3 | -1 | 4 | 4 | 15 | 1
COc1ccc(NS(=O)(=O)c2ccc(F)c(F)c2F)cc1S(=O)(=O)N1CCOCC1 | 0 | -1 | 1 | 0 | 1 | 1
O=C(Nc1nnc(C2CC2)s1)c1cc([N+](=O)[O-])ccc1N1CCCCC1 | 0 | -1 | -1 | 0 | 49* | 2
CCOC(=O)C1=C(N)Oc2ccc3ccccc3c2C1c1cccc(O)c1 (configuration not stated) | -1 | -1 | -1 | 1 | 50* | 0
Cc1oc2c(C)c3oc(=O)c(CCC(=O)NCCCN4CCOCC4)c(C)c3cc2c1C | 6.7* | 0 | -2 | -2 | -1 | 0
CS(=O)(=O)NNC(=O)c1csc(Cc2c(Cl)sc3ccc(Cl)cc23)n1 | 4.6* | -1 | -1 | 1 | 3 | 0
O=C(CN1CCN(C(=O)C2COc3ccccc3O2)CC1)Nc1ccccc1 (configuration not stated) | 0 | -1 | -1 | -1 | -3 | 0
c1ccc(-c2nnc(-c3ccccc3)o2)cc1 | 4.6* | 1.2* | 5.9* | 12* | 59* | 3
N#Cc1cccc(C#N)c1N1CCC(C#N)CC1 | . | -1 | -2 | 11* | -7 | 0
CCN(CC)C(=O)Oc1ccc2c(=O)c(-c3ccccc3)coc2c1 | 1 | 0 | 1 | 11* | -10 | 4.1*
C=CCc1cccc(/C=N/NC(=O)CNc2cccc3ccccc23)c1O | 1 | -1 | 2 | -1 | 42 | -1
Cc1ccc(C2=NN(S(C)(=O)=O)C(c3ccc4nccnc4c3)C2)cc1 (configuration not stated) | -1 | -1 | 2 | 7 | 17 | 2
CN(C(=O)c1ccco1)c1nc(CC(=O)Nc2ccccc2)cs1 | 1 | -1 | -1 | 2 | 37 | 0
Cc1ccccc1C(=O)Nc1ccc(C(=O)N/N=C/c2ccncc2)cc1 | -1 | -2 | 0 | 3 | 0 | 0
FC(F)(F)c1cnc(Sc2ncn[nH]2)c(Cl)c1 | 1 | 0 | 3 | 0 | 0 | 0
CCOC(=O)c1c(NC(=O)CSc2nnc(C)c(=O)[nH]2)sc(C)c1-c1ccc(C)cc1 | 4.6* | -1 | 0 | 0 | 0 | 0
COCCOc1ccc(C(F)(F)F)cc1NC(=O)c1ccccc1F | 1 | -1 | 4 | 1 | 61* | 0
NS(=O)(=O)c1ccc(NC(=S)NC(=O)C2CCCC2)cc1 | 1 | -1 | 5.8* | -2 | 2 | 0
O=C(CC1C(=O)NCCN1Cc1cccc(C(F)(F)F)c1)NCCCOc1cccnc1 (configuration not stated) | 1 | -2 | 0 | -1 | -1 | 0
